Laboratory results: PubChem BioAssay (NCI)
Compounds without any hit were thinned out: in the full panel of roughly 83,000, 20% have a hit.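 Activity criterion: percent growth below 10, measured after cells in 96-well plates were exposed to a single compound concentration for 48 hours.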 Values without a mark were called inactive. Activity calls are given as the source filed them.

Legend:
Test in all cases: NCI-60 one-dose screen, 48 h (100 = growth as untreated, 0 = no growth, -100 = all killed)
Conditions in all cases: 10 µM unless noted
SR leukemia = system: SR leukemia
RPMI-8226 leukemia = system: RPMI-8226 leukemia
OVCAR-8 ovarian = system: OVCAR-8 ovarian
OVCAR-5 ovarian = system: OVCAR-5 ovarian
OVCAR-4 ovarian = system: OVCAR-4 ovarian
SK-OV-3 ovarian = system: SK-OV-3 ovarian
IGROV1 ovarian = system: IGROV1 ovarian
OVCAR-3 ovarian = system: OVCAR-3 ovarian
HS 578T breast = system: HS 578T breast
NCI/ADR-RES ovarian = system: NCI/ADR-RES ovarian

| SMILES | growth (SR leukemia) | growth (RPMI-8226 leukemia) | growth (OVCAR-8 ovarian) | growth (OVCAR-5 ovarian) | growth (OVCAR-4 ovarian) | growth (SK-OV-3 ovarian) | growth (IGROV1 ovarian) | growth (OVCAR-3 ovarian) | growth (HS 578T breast) | growth (NCI/ADR-RES ovarian) |
| --- | --- | --- | --- | --- | --- | --- | --- | --- | --- | --- |
| CCCCn1c(-c2ccc(O)cc2)cn2c3c(=O)[nH]c(=O)n(C)c3nc12 | 31.1% | 84.7% | 91.7% | 111% | 82.2% | 77.9% | 72.9% | 89.8% | 82.6% | 90.1% |
| O=C1/C(=C\C(Cl)=C/c2ccc([N+](=O)[O-])cc2)SC(=S)N1CCc1ccc(O)cc1 | 13.2% | -3.41% (active) | 13.3% | -33.9% (active) | 26.7% | 31.8% | -67.9% (active) | -53.6% (active) | 31.2% | 9% (active) |
| CC1(C)CC[C@]2(CO)CC[C@]3(C)C(=CC[C@@H]4[C@@]5(C)CC[C@H](NCO)C(C)(C)[C@@H]5CC[C@]43C)[C@@H]2C1 | -34.7% (active) | -29.1% (active) | -35.6% (active) | 2.64% (active) | -32.5% (active) | 70.8% | -56% (active) | -66.2% (active) | 11.4% | -64.8% (active) |
| Nc1c(C(=O)Nc2c(Cl)cccc2Cl)sc2nc3c(cc12)C(=O)CCC3 | 36.4% | 65.5% | 62.7% | 86.5% | 65.6% | 32.2% | 71.9% | 11.2% | 13.4% | 17.1% |
| CN1CCN(c2ccc3nc(-c4[nH]ncc4Nc4ncnc5[nH]ccc45)[nH]c3c2)CC1 | -6.78% (active) | 101% | 7.18% (active) | 6.49% (active) | -10.9% (active) | 12.6% | 0.386% (active) | -0.64% (active) | 15.8% | 80.4% |
| N#C/C(=C\c1ccc(-c2cccc(C(F)(F)F)c2)o1)c1nc(-c2ccco2)cs1 | 99.6% | 45.8% | 99.8% | 60.2% | 16.8% | 112% | 57.5% | 100% | 102% | 97.1% |
| Cc1nc([P+](c2ccccc2)(c2ccccc2)c2ccccc2)c(Sc2sc(-c3ccccc3)nc2[P+](c2ccccc2)(c2ccccc2)c2ccccc2)o1 | 18.6% | -7.25% (active) | 8.83% (active) | 41.3% | -1.77% (active) | -12.2% (active) | 10.3% | -1.45% (active) | 14% | 75% |
| CC(C)(C)n1cc(-c2ccnc(NCCCNS(=O)(=O)c3ccc(Cl)cc3)c2)c(-c2cccc(F)c2)n1 | 32.9% | 52.3% | 84.7% | 77.2% | 90% | 91.7% | 69.5% | 84.2% | 87.9% | 73.5% |
| C=C1C(=O)O[C@H]2[C@H]1CC/C(Cn1cc(-c3ccc(F)cc3)nn1)=C\CC[C@@]1(C)O[C@@H]21 | -15.1% (active) | -34.1% (active) | -16% (active) | -1.87% (active) | 13.7% | 102% | -40.3% (active) | -91.3% (active) | 58.1% | 35.6% |
| NC1=NN=C2N(N)C(=O)c3cnn(-c4ccccc4)c3N2c2nc(-c3ccccc3)cc(-c3ccccc3)c21 | 103% | 93.5% | 102% | 104% | 82.8% | 93.2% | 89% | 116% | 101% | 92.1% |
| Cc1cc(Cl)nc(N(CCNc2ccnc3cc(Cl)ccc23)Cc2ccco2)n1 | -3.12% (active) | -30.7% (active) | 45.3% | 80.5% | 53.1% | 123% | 38.3% | -41.2% (active) | 79.2% | 44.5% |
| CCCCCCCC(=O)SCC/C=C/[C@@H]1CC(=O)NCc2cccc(n2)CN(Cc2ccc(Cl)cc2)CC(=O)N[C@@H](C(C)C)C(=O)O1 | 8.39% (active) | 8.51% (active) | -0.619% (active) | -5.64% (active) | 28% | -24.5% (active) | 10.9% | 3.13% (active) | -5.68% (active) | 13% |
| O=C(/C=C/c1cccc2ccccc12)Nc1ncc(Cc2ccccc2)s1 | 13.1% | 8.58% (active) | 29% | 22.7% | 6.74% (active) | 20.9% | 15.8% | -17.8% (active) | 12.7% | -8.05% (active) |
| Nc1c2c(nc3ccc(Br)cc13)CC(c1ccccc1)CC2=O (stereo not given) | 27.1% | 17.8% | 44.7% | 49.2% | 68.7% | 63.6% | 36.7% | 14.7% | 30.9% | 11% |
| CCCCC[C@H]1C/C=C2/C(=O)C(Cl)=C[C@@H]2C/C=C\CCCC(=O)O[C@@H](CCCCC)C/C=C2/C(=O)C(Cl)=C[C@@H]2C/C=C\CCCC(=O)O1 | -7.23% (active) | -13.6% (active) | -13.9% (active) | -44.4% (active) | 16% | -21.4% (active) | -44.4% (active) | -82.7% (active) | 32.4% | 19.8% |
| Nc1c(C(=O)Nc2cccc3ccccc23)sc2nc3c(cc12)CCCC3 | 9.22% (active) | 28.3% | 33.8% | 44.7% | 52.7% | 36.8% | 45.4% | 2.02% (active) | 27.8% | 0.722% (active) |
| Cc1ccc(-c2nn(Cc3cn(-c4cc(C)nc5ccccc45)nn3)c3ncnc(N)c23)cc1 | 61.6% | 35.6% | 62.5% | 57.9% | 51.7% | 56.5% | 15.5% | 53.1% | 18.2% | 59.7% |
| COC(=O)[C@]12CC[C@@H](C)[C@H](C)[C@@H]1C1=CC[C@@H]3[C@@]4(C)C[C@@H](OC(C)=O)[C@H](O)[C@@](C)(CO)[C@@H]4[C@H](O)C[C@@]3(C)[C@]1(C)CC2 | -45.7% (active) | -29.4% (active) | -60.9% (active) | -78.2% (active) | -79.6% (active) | -95.4% (active) | -58.8% (active) | -85% (active) | -50.5% (active) | -67.6% (active) |
| C/C(Cc1ccc(Cl)cc1)=C(/c1ccc(Cl)cc1)c1ccc(OCCN2CCCC2)cc1 | 9.32% (active) | 48.3% | 83.8% | 86% | 78.4% | 99% | 71.8% | 70.5% | 79.1% | 84.4% |
| COc1ccc(C2c3ccccc3NC(=O)N2C2CCN(C)CC2)c(OC)c1 (stereo not given) | 41.4% | 113% | 104% | 88.4% | 105% | 101% | 94.3% | 110% | 92% | 103% |
| O=C(NC(Cc1cn(Cc2ccccc2)cn1)C(=O)O)OCC1c2ccccc2-c2ccccc21 (stereo not given) | 85.1% | 114% | 103% | 105% | 106% | 109% | 105% | 105% | 98% | 104% |
| CCCCC[C@H]1C/C=C2/C(=O)C=C[C@@H]2C/C=C\CCCC(=O)O[C@@H](CCCCC)C/C=C2/C(=O)C=C[C@@H]2C/C=C\CCCC(=O)O1 | -21.5% (active) | -30.4% (active) | -20.7% (active) | -68.2% (active) | -74.3% (active) | -52.7% (active) | -68.3% (active) | -93.5% (active) | 4.33% (active) | -2.14% (active) |
| COc1cccc(-c2nn(-c3ccccc3)cc2-c2ccnc(NCCCO)c2)c1 | 5.71% (active) | 28.3% | 46% | 92% | 55.1% | 45% | 58.8% | 25.9% | 35.7% | 7.32% (active) |
| CC1(C)C(=O)CC[C@]2(C)[C@H]3C(=O)C=C4[C@@H]5C[C@@](C)(C(=O)NCCNCCN)CC[C@]5(C)CC[C@@]4(C)[C@]3(C)CC[C@@H]12 | 20% | 91.1% | 99.6% | 108% | 105% | 104% | 96.4% | 104% | 97.5% | 102% |
| N=c1ccc2nc3c(cc(N)c4ccccc43)oc-2c1 | -41% (active) | -49.3% (active) | -54.1% (active) | -100% (active) | -100% (active) | -96.3% (active) | -29.4% (active) | -90.1% (active) | -23.3% (active) | -57.7% (active) |
| Cc1cc(N(CCCNc2ccnc3cc(Cl)ccc23)Cc2ccco2)nc(N2CCOCC2)n1 | 8.63% (active) | 35.1% | 80.4% | 79% | 65.7% | 78.6% | 45.2% | 72.4% | 77.5% | 67.4% |
